# Data published in PubChem BioAssay.
# Values joined by “and” are separate entries in the source; they are usually repeats but may differ in a detail not shown here. Identical values can stand only once.
# Assay: sensitizers of A549 cells to miR-34 induction, primary screen, imaging, A549 dox-inducible miR-34, nuclei and caspase counts (AID 1347080); further: test concentration not given here
# Details: A549 miR-34 inducible, Hoechst nuclei count, 48 h; measured here: relative caspase fold change +Dox/-Dox
row,Compound,fold change
1,Cc1cn(C2C=CC(CO)O2)c(=O)[nH]c1=O (stereo unspecified),1.05 and 0.911
2,c1ccc2c(CCc3ccncc3)c[nH]c2c1,0.826
3,CN1CCN(Cc2ccc(-c3nc(-c4cccnc4)cc(=O)[nH]3)cc2)CC1,1.1
4,COc1ncccc1C(=O)N1CCOc2ccccc21,1.28
5,COc1ccc(F)c(-c2cccc(N)n2)c1,1.37
6,O=C1CN(C(=O)c2ccncc2)CCN1Cc1ccc2c(c1)OCO2,1.59
7,Cc1nc(NC(=O)NCc2cccc(Cl)c2)nn1C,2.08
8,NC(=O)Cc1c[nH]c2ccccc12,0.482
9,Cc1ncsc1-c1ccn(CC(=O)Nc2ccnn2Cc2cccs2)n1,1.89
10,Nc1ccn(C2CCC(CO)O2)c(=O)n1 (stereo unspecified),1.84 and 0.793

# Same assay, conditions: A549 miR-34 inducible, Hoechst nuclei count, 48 h; measured here: total cells with miR-34 induction; stronger effect = lower value
row,Compound,cell count
1,CCOC(=O)c1c(C)nn(-c2ccc(OC)cc2)c1C,7720
2,O=c1c(-c2ccc(O)cc2)coc2cc(OC3OC(CO)C(O)C(O)C3O)ccc12 (stereo unspecified),5800
3,O=C(O)Cc1c[nH]c2ccccc12,8300
4,O=C(O)c1cnc(-c2ccccc2)[nH]1,8980
5,O=C(Nc1c[nH]c2ccccc12)c1cc(-c2ccc(F)cc2)n[nH]1,7140
6,Cc1ccc2c(C(=O)N(C)C(C)C)cc(-c3cnc(C(C)C)nc3)nc2c1,7480
7,COc1cc(F)c(-c2nc3c(cnn3Cc3cccs3)[nH]2)c(F)c1,6350
8,Cc1ccc(Sc2cccc3nc(N)nc(N)c23)cc1,3810
9,CCn1c2ccccc2c2cc(CNC)ccc21,7330
10,CN(C)C(=O)CN(C)C(=O)c1cccc(Nc2ncnc3c2cnn3C)c1,8650
11,Cn1c(=O)c2c(nc(N3CCNCC3)n2Cc2ccccc2)n(C)c1=O,7900
